Compound activity: PubChem BioAssay, The Scripps Research Institute Molecular Screening Center
Sampled rows, rich in hits. Any-hit rate of the full collection: about 3.5%.
FBW7 activator: activators of human E3 ligase FBW7; Q969H0; actives 0.13% (n = 650,000); AID 1259310; normalized activity (activation), % at 26.1 µM; AlphaScreen FBW7–phospho-cyclin E peptide binding, activator screen; in the data active = normalized activity above about 1.9%;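 note: purified mutant Fbw7 with reduced substrate affinity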
Target sequence (Q969H0 whole entry, looked up): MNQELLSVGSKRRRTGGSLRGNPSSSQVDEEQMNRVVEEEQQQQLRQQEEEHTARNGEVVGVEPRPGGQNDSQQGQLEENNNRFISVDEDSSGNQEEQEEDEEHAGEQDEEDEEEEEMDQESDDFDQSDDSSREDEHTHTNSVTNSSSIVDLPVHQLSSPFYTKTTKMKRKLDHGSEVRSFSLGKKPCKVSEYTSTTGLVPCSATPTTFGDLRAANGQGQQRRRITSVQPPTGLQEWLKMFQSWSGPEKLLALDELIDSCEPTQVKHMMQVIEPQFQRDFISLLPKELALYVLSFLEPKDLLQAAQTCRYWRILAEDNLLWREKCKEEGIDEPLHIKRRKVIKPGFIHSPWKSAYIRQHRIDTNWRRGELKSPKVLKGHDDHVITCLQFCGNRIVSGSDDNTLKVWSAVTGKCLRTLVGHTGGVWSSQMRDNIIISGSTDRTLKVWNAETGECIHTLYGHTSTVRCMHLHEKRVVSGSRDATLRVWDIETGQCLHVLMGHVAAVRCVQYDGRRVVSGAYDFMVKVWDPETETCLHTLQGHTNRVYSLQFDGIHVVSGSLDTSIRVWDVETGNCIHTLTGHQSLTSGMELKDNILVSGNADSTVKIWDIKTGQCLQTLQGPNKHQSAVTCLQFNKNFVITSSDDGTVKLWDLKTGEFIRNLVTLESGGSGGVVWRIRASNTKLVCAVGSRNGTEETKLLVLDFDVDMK
GPR151 ag: activators of human GPR151; Q8TDV0; PathHunter beta-arrestin GPR151 cells, luminescence; activation, % at 11.2 µM; actives 1% (n = 650,000); AID 1508602; in the data active = activation above about 4.9%
TEAD-YAP inh: TEAD-YAP interaction inhibition; HEK-TIYL cells, TEAD-Gal4/YAP UAS-luciferase luminescence; AID 1259422; actives 1.4% (n = 640,000); inhibition, % at 9.12 µM; in the data active = inhibition above about 32%
MITF inh: human MITF inhibition, primary screen | O75030 | actives 0.91% (n = 650,000) | AlphaScreen MITF homodimerization, bead proximity signal | AID 1259374 | inhibition, % at 2.6 µM; in the data active = inhibition above about 50%
MITF inh conf: human MITF inhibition, confirmation; shares compounds with MITF inh; AlphaScreen MITF homodimerization, biotin/His-MITF beads; inhibition, % at 2.6 µM; actives 16% (n = 4,700);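 active = inhibition above a cutoff derived from the DMSO control wells, cut at about 28% in these data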;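 note: inhibitors lower the bead chemiluminescence by keeping MITF from dimerizing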
AlphaScreen DR: AlphaScreen optical interference, dose response counter-screen; AID 1259373; shares compounds with MITF inh; AlphaScreen optical interference counterscreen, cell-free; actives 6% (n = 480); IC50, µM; call rule not given here
AS interf ctr: counter-screen: compounds optically interfering with AlphaScreen; shares compounds with MITF inh; LysRS AlphaScreen counterscreen, signal interference, triplicate; inhibition, % at 2.6 µM; actives 7.6% (n = 4,700); AID 1259376;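 active = inhibition above a cutoff derived from the DMSO control wells, cut at about 30% in these data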
Of the large screens only hits and unclear results are named; the others gave an inactive call (follow-up assays come after a bar, where shown); ! = not confirmed by another sample.

COc1ccc(C(=O)N/N=C(\C)c2ccc(Br)cc2)cc1	none
CCCNC(=O)C1=CC(c2ccc(C)cc2)=NS(=O)(=O)N1C	none
CC(C)n1cnc2c(NCCO)nc(N3CCCC3CO)nc21 (centres undefined)	none
Cc1ccc(NC(=O)c2sccc2-n2cccc2)cc1	MITF inh 59 | MITF inh conf inactive | AS interf ctr inactive
O=C(c1cccc(Cl)c1)N1CCC(N2CCN(c3ccccc3)CC2)CC1	MITF inh 79.1 | MITF inh conf inactive | AS interf ctr inactive
Cc1cc(N)ccc1NC(=O)CN1CCCC1	MITF inh 67 | MITF inh conf inactive | AS interf ctr inactive
OC(CNCc1ccccn1)c1ccccc1 (centres undefined)	MITF inh 54 | MITF inh conf inactive | AS interf ctr 43
CCN1CCN(CC(=O)Nc2ccc(F)cc2)CC1	MITF inh 82.9 | MITF inh conf inactive | AS interf ctr inactive
COc1ccc(-n2ncc3c(=O)[nH]cnc32)cc1	none
CC(C)N(C(=O)CSc1nnnn1Cc1ccccc1)C(C)C	none
O=C(NC1CCS(=O)(=O)C1)c1ccccc1Br (centres undefined)	MITF inh 51 | MITF inh conf inactive | AS interf ctr inactive
CCOC(=O)N1CCN(C(=O)C2CCN(Cc3ccccc3OC)CC2)CC1	MITF inh 54 | MITF inh conf inactive | AS interf ctr inactive
O=S(=O)(c1cccs1)N(Cc1ccco1)C1CCN(CCc2ccccn2)CC1	none
Cc1ccc(NC(=O)CN2C(=O)NC(CC(C)C)C2=O)cc1Cl (centres undefined)	none
COc1ccc(NC(=O)C(=O)NNC(=O)c2ccc(C(C)(C)C)cc2)c(OC)c1	none
CC1CCN(CC(=O)Nc2ccc(C(=O)N3CCCCC3)cc2)CC1	MITF inh 58.5 | MITF inh conf inactive | AS interf ctr inactive
CN1CCN(CC(=O)Nc2c(C(=O)C3CC3)oc3ccccc23)CC1	none
COc1ccc(CN2CCN(C(=O)c3ccc(F)cc3)CC2)cc1Br	MITF inh 51 | MITF inh conf inactive | AS interf ctr inactive
Cc1c(C(=O)OCC(C)C)[nH]c2c1C(=O)CCC2	none
CCCOc1ccc(-c2ccc(-c3nc(-c4ccccn4)no3)cc2)cc1	none
COc1cc(/C=C(/NC(C)=O)C(=O)Nc2cccc([N+](=O)[O-])c2)ccc1OC(C)=O	none
N#CC1=C2SCC(O)(c3ccccc3)N2C(=O)CC1c1ccccc1F (centres undefined)	none
O=C(CN1CCN(CC(=O)Nc2ccc(F)cc2)CC1)Nc1ccc(F)cc1	none
O=[N+]([O-])c1ccc(S(=O)(=O)N2CCN(Cc3ccccc3Cl)CC2)cc1	MITF inh 62 | MITF inh conf inactive | AS interf ctr inactive
COc1cccc(CN2CCN(C(=O)c3cccc4ccccc34)CC2)c1OC	MITF inh 54 | MITF inh conf inactive | AS interf ctr inactive
CC(=O)Oc1ccccc1N1C(=O)c2ccc(Oc3cccc(N)c3)cc2C1=O	MITF inh 54 | MITF inh conf 70 | AlphaScreen DR inactive | AS interf ctr inactive
COc1ccc(OCC(=O)OCC(=O)COC(=O)COc2ccc(OC)cc2)cc1	MITF inh 77 | MITF inh conf inactive | AS interf ctr inactive
O=C1NC(=S)N/C1=C\c1ccc(Cl)cc1	none
CC1CCCN(C(=O)C2CCN(Cc3cccc(Cl)c3)CC2)C1 (centres undefined)	MITF inh 57.0 | MITF inh conf inactive | AS interf ctr inactive
COc1cccc(C2=CC(c3ccccc3F)n3c(nc4ccccc43)N2)c1 (centres undefined)	none
COc1ccc(C(=O)N/N=C(/C)CC(=O)Nc2ccccn2)cc1OC	MITF inh 60 | MITF inh conf inactive | AS interf ctr inactive
Cc1nc2c(-c3ccc(Cl)cc3)c(C)nn2c(N)c1-c1ccccc1	TEAD-YAP inh 34.0
N#Cc1ccc(OCC(O)CN2CCN(CCOc3ccccc3)CC2)cc1 (centres undefined)	MITF inh 81 | MITF inh conf inactive | AS interf ctr inactive
O=C(O)c1cc(C(=O)O)cc(-c2ccc(/C=N\n3cnnc3)o2)c1	MITF inh 63 | MITF inh conf 38 | AlphaScreen DR inactive | AS interf ctr inactive
CN(C(=O)Cn1nc(-c2ccoc2)oc1=O)C1CCCCC1	none
CCOC(=O)/C=C(\CCl)Nc1n[nH]c(C(F)(F)F)n1	none
CCC(=O)N1CCc2cc(S(=O)(=O)N3CC(C)CC(C)C3)ccc21 (centres undefined)	MITF inh 81 | MITF inh conf inactive | AS interf ctr inactive
C=CCc1cccc(C)c1OCCCN1CCCC1	MITF inh 57 | MITF inh conf inactive | AS interf ctr inactive
COc1ccccc1OCC(=O)N/N=C/c1ccc([N+](=O)[O-])cc1	none
CC1CCN(CC(=O)N(C)C2(c3ccccc3Cl)CCCCC2=O)CC1 (centres undefined)	MITF inh 90.0 | MITF inh conf inactive | AS interf ctr inactive
CC(=O)NC(=S)NNC(=O)c1ccccc1O	MITF inh 76 | MITF inh conf 39 | AS interf ctr 100
COc1cccc(-c2ocnc2C(=O)Nc2ccc3nc(C)c(C)nc3c2)c1	none
CC(=O)Nc1ccc(C2=N/C(=C/c3cccc([N+](=O)[O-])c3)C(=O)O2)cc1	MITF inh 58 | MITF inh conf inactive | AS interf ctr inactive
CCOCCCNC(=O)CSCc1c(F)cccc1Cl	none
COC(=O)CSc1nc2ccc(N)cc2s1	MITF inh 63 | MITF inh conf inactive | AS interf ctr inactive
CCOC(=O)c1c(CSc2ccccc2)n(-c2ccccc2)c2ccc(O)c(CN(C)C)c12	none
COc1ccc2nc(-c3ccco3)c(-c3ccco3)nc2c1	MITF inh 52 | MITF inh conf 66 | AlphaScreen DR inactive | AS interf ctr inactive
S=C(NNc1ccccc1)Nc1ccccc1	none
CC(C)CNc1ncnc2ccccc12	none
COc1ccc(-c2cnnn2-c2ccc(C(C)=O)cc2)cc1	none
Cc1cccc2nc(CNC(=O)CC3C(=O)NCCN3CC(C)(C)C)cn12 (centres undefined)	none
COc1ccc(/C=C/C(=O)c2cccnc2)cc1OC	none
O=C(/C=C/c1ccco1)NC(=S)NNC(=O)c1ccccc1O	TEAD-YAP inh 58.2, MITF inh 61.0 | MITF inh conf 66.5 | AlphaScreen DR inactive | AS interf ctr inactive
CC(C)CC(=O)N1CCN(CCN=CC2=C(O)CC(c3ccccc3)CC2=O)CC1 (centres undefined)	none
c1ccc(-n2ncc3c(N4CCN(C5c6ccccc6-c6ccccc65)CC4)ncnc32)cc1	none
CCN(CC)CCN(C)Cc1ccc(F)cc1F	MITF inh 57 | MITF inh conf inactive | AS interf ctr inactive
Fc1ccccc1CN1CCN(Cc2cccc(Oc3ccccc3)c2)CC1	MITF inh 72 | MITF inh conf inactive | AS interf ctr inactive
CC(=O)CCc1ccc(OCCN2CCN(C)CC2)cc1	none
